Measured values: the supplement of paper PMC11732987, “Enantioselective OTUD7B fragment discovery through chemoproteomics screening and high-throughput optimisation” (Communications Chemistry, 2025)

Legend:
Test in all cases: log2 ratio of Biotin-Ahx-Ub-VS probe labelling (fragment/DMSO); higher = less target engagement (more negative = stronger competition), active = hit call of the paper (q ≤ 0.05, log2 ratio ≤ -1)
Conditions in all cases: compound concentration: 200 uM; treatment time: 3 h
USP19 = biological target: T1, USP19 (UniProt O94966)
T1 sequence (whole entry): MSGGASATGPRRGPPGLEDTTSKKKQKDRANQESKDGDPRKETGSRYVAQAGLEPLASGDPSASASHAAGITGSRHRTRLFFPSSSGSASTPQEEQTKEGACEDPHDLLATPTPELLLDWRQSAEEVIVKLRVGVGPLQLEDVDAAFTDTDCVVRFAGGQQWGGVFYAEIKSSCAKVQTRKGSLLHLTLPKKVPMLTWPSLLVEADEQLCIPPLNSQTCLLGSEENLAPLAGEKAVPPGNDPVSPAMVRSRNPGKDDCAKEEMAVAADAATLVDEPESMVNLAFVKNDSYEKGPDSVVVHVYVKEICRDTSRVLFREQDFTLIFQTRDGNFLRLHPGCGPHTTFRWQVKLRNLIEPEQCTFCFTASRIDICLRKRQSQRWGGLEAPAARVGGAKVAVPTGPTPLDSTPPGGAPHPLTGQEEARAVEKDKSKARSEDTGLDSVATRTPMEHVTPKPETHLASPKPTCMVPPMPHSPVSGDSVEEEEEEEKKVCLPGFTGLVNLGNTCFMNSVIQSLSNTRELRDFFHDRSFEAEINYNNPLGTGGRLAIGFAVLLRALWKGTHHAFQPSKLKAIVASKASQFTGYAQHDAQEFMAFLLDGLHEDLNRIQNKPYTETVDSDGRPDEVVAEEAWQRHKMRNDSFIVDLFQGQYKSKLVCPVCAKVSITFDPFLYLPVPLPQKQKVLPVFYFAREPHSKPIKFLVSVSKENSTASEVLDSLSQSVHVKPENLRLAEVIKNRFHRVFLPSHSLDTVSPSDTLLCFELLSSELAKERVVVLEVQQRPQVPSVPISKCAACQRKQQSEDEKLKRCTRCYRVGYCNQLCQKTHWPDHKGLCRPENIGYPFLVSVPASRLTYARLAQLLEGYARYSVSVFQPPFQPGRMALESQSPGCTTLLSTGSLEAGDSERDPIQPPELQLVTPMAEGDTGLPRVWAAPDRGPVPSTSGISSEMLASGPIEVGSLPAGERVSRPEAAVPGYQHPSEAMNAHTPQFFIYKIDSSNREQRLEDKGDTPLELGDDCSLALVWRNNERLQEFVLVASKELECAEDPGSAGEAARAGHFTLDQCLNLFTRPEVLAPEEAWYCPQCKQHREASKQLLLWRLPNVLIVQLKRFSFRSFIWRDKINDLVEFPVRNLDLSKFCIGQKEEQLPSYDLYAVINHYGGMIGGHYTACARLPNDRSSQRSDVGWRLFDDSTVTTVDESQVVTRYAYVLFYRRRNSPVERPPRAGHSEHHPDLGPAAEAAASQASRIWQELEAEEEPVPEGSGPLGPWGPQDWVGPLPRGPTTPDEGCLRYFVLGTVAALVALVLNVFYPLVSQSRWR
In short: (§1)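 HEK293T lysate, 495 µg per sample in Tris/CHAPS/IGEPAL buffer with protease inhibitors, was treated in triplicate with fragment at 200 µM or vehicle for 3 h and then with Biotin-Ahx-Ub-VS at 0.5 µM final for 1 h. Labelled DUBs were NeutrAvidin-enriched, digested with LysC and trypsin, and run by diaPASEF LC-MS/MS. Spectronaut label-free quantities were global-median-normalised, and values are average log2 fragment/vehicle ratios by unpaired t-test on proteins with ≥2 unique peptides.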

USP22 = biological target: T2, USP22 (UniProt Q9UPT9)
T2 sequence (whole entry): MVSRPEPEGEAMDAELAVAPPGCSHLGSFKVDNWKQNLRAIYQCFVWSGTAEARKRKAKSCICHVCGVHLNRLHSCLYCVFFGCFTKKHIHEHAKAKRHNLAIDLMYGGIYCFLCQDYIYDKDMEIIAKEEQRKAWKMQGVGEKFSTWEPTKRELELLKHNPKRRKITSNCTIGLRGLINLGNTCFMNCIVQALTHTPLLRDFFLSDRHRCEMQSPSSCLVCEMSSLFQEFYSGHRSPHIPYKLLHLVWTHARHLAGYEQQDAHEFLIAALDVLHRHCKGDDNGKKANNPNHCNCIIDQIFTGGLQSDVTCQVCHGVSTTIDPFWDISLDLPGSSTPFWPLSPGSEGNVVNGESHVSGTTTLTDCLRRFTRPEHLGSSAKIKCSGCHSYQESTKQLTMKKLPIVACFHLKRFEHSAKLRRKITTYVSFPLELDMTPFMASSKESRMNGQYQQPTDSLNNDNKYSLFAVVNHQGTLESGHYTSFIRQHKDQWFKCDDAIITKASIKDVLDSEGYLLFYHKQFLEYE
In short: as §1

USP24 = USP24 (UniProt Q9UPU5)
In short: as §1

USP25 = biological target: T3, USP25 (UniProt Q9UHP3)
T3 sequence (whole entry): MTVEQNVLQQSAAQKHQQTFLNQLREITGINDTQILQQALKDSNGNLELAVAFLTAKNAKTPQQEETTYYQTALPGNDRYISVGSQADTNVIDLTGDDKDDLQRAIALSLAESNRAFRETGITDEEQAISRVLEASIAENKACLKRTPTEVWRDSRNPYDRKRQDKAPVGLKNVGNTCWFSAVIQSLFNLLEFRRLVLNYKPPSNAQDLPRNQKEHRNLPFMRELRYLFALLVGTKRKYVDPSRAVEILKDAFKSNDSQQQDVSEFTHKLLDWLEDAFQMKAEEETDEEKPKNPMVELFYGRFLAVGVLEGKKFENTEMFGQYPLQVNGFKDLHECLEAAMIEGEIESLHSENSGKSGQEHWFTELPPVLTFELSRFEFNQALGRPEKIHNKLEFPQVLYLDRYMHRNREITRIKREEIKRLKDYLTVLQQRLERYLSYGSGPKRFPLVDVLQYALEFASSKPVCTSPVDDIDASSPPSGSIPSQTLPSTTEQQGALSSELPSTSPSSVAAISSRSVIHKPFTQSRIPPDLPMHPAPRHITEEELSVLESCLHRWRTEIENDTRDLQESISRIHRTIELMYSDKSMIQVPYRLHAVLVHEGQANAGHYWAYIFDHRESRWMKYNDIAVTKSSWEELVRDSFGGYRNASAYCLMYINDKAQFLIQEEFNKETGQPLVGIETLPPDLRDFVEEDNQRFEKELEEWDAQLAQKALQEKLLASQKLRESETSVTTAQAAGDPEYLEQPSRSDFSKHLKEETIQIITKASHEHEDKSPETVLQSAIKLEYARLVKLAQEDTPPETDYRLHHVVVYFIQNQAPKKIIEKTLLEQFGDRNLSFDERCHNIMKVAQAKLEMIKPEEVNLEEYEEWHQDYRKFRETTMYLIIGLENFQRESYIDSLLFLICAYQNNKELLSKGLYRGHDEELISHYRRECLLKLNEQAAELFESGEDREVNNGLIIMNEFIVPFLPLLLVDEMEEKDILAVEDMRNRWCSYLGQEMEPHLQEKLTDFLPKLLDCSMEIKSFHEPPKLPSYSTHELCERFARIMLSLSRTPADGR
In short: as §1

USP28 = biological target: T4, USP28 (UniProt Q96RU2)
T4 sequence (whole entry): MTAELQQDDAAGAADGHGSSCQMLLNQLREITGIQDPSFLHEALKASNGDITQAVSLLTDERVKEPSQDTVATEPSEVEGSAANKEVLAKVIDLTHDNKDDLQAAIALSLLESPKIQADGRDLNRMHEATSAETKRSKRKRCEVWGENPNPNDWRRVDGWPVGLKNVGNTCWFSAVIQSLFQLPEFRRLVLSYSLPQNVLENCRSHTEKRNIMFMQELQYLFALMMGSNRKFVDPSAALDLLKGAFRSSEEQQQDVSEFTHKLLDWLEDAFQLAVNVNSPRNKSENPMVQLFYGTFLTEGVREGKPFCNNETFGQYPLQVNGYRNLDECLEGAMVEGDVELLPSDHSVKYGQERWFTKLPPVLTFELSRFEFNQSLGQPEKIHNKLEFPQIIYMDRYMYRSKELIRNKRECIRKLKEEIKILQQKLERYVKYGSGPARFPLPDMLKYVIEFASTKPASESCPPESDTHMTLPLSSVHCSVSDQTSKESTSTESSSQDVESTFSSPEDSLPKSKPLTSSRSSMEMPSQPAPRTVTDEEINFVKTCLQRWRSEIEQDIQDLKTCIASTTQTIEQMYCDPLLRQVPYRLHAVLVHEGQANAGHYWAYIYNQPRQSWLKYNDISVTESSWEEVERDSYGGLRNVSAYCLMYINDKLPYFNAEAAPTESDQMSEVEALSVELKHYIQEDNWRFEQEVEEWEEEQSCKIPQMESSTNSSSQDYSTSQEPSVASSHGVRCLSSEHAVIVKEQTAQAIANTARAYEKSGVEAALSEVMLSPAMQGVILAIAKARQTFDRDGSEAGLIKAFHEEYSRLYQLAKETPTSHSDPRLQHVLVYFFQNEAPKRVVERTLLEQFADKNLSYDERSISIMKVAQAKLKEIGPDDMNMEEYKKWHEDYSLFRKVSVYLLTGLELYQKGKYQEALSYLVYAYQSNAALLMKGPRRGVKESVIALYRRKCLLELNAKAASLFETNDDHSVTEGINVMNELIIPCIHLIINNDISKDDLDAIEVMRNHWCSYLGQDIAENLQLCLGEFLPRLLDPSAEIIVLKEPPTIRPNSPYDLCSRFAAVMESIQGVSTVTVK
In short: as §1

Measured: log2 ratio of Biotin-Ahx-Ub-VS probe labelling

Sequence of USP24 (Q9UPU5 whole entry): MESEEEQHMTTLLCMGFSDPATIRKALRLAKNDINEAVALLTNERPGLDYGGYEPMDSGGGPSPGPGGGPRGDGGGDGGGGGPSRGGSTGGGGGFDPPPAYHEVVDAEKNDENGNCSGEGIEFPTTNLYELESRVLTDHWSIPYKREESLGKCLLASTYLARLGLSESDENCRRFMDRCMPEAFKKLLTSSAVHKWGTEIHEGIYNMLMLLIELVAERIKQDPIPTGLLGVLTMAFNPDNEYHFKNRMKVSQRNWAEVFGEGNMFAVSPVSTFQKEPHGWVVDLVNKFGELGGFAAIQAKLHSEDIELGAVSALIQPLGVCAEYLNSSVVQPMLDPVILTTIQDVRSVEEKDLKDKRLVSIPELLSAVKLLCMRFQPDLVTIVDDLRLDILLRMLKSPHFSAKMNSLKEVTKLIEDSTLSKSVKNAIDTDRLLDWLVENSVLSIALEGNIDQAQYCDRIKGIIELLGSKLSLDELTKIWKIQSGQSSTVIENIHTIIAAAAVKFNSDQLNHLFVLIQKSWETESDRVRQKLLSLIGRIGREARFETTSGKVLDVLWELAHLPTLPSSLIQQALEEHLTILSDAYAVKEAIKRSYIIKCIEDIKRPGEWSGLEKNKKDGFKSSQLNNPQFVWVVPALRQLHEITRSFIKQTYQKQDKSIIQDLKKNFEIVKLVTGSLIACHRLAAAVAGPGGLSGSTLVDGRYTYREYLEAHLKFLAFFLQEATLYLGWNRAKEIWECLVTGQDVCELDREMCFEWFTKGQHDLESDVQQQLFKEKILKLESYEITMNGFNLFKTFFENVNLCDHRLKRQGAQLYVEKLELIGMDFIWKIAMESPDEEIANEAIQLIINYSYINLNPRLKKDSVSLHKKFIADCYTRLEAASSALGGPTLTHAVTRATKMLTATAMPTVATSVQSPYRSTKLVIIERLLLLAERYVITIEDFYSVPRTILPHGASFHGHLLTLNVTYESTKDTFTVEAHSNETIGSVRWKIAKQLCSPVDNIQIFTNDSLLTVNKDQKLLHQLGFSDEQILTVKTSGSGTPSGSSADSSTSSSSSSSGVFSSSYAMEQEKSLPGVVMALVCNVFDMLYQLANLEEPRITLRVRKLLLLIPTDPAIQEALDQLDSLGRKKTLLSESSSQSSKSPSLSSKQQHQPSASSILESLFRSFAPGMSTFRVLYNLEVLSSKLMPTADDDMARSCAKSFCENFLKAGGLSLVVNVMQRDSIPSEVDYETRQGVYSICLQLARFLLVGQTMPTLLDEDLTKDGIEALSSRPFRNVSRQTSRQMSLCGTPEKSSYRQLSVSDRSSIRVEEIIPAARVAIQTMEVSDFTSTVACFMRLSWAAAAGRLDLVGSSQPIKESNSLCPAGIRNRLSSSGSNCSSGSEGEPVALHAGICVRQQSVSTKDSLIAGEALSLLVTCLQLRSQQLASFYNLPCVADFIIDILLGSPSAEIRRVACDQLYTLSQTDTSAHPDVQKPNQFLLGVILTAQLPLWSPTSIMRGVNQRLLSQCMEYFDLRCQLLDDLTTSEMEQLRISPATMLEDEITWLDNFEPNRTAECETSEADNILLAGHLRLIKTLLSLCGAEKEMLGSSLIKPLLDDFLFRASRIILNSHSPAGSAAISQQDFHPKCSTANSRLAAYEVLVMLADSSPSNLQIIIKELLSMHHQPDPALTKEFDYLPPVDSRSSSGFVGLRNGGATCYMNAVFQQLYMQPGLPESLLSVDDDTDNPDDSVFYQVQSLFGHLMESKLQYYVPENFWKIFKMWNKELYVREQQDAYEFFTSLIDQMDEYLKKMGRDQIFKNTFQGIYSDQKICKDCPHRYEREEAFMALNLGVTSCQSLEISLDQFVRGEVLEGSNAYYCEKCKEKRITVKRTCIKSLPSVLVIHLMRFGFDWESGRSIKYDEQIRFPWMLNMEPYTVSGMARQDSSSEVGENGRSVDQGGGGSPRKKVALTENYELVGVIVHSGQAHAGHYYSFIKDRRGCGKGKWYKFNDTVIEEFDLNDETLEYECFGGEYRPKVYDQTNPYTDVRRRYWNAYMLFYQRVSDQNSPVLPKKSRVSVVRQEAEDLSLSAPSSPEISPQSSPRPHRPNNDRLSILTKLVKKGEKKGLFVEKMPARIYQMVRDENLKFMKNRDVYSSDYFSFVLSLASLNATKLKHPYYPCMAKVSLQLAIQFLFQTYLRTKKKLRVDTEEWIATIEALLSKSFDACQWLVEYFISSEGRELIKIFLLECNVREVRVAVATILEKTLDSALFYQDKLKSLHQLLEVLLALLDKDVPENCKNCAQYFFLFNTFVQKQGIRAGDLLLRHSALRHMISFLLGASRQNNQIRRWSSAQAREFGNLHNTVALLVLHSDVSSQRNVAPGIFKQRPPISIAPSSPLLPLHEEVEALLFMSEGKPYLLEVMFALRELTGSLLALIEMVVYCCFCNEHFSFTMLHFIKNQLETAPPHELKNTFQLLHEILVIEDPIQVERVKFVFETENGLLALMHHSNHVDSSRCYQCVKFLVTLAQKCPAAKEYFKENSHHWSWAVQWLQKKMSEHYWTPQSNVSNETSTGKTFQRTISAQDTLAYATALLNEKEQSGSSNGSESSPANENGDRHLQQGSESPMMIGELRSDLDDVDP

O=C(CCl)Nc1ccccc1C(F)(F)F
inactive: USP19 -0.154 | USP22 -0.117 | USP24 -0.445 | USP25 -0.713 | USP28 -0.598
